In PubChem BioAssay (NCATS):
Inconclusive results are not listed. Activity calls are given as the source filed them. The call rests on the fitted dose curve; in most records, active means well fitted cell-killing curve with a large enough effect; inconclusive means small, poorly fitted or top-dose-only effect, or effect the other way; inactive means no such curve, though single readings can be large or run the other way.

Assay: Viability qHTS for spleen associated tyrosine kinase inhibitor (SYKi) drug resistant MV4-11 cells (AID 1963824); further: nearly all actives have a fitted effect of over 35% in size
Conditions: SYKi-resistant MV4-11 viability, CellTiter-Glo, 72 h; series mostly up to 45 µM
Summary of the method: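 SYK inhibitor-resistant MV4-11 AML cells, 500 per well, added to predispensed compounds and incubated 72 hr at 37 C, 5% CO2. Viability measured by CellTiter-Glo luminescence after 10 min at room temperature.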
Potency means the concentration at half of the fitted maximal effect.

| SMILES | Potency |
| --- | --- |
| CCC(C)CC(=O)OC1C(=O)C(CO)=CC(O)C1C(C)C (centres undefined) | 2.59 µM (active) |
| Cc1c(-c2ccc3c(c2)OCO3)oc2ccc(C(O)C(C)O)cc12 (centres undefined) | 12.8 µM (active) |
| O=C1Nc2ccccc2C(O)(c2ccccc2)C1O (centres undefined) | inactive |
| COc1ccc(CCCN2CCC(COC(c3ccccc3)c3ccccc3)CC2)cc1 | 10.3 µM (active) |
| C=C1CCN([C@H](C)[C@](O)(Cn2cncn2)c2ccc(F)cc2F)CC1 | 14.6 µM (active) |
| OCCc1ccc(O[C@@H]2O[C@H](CO)[C@@H](O)[C@H](O)[C@H]2O)c(O)c1 | inactive |
| C=C(C(=O)OC)[C@@H]1CC=C2C=CC(=O)[C@H](C)[C@@]2(C)C1 | 18.4 µM (active) |
| Cc1ccc(S(=O)(=O)Nc2ccccc2N2CCCCC2)s1 | 18.4 µM (active) |
| C=C[C@](C)(CC/C=C(\C)C(=O)O)O[C@@H]1OC[C@H](O)[C@H](O)[C@H]1O | inactive |
| CC1CC(C(O)C(C)(C)O)OC2CC3(C)C4(C)CCC5C(C)(C)C(=O)CCC5(C)C4CCC3(O)C12O (centres undefined) | 11.2 µM (active) |
| CCCc1cc(C)[nH]c(=O)c1CNC(=O)c1cc(-c2ccnc(N3CCN(C)CC3)c2)cc2c1cnn2C(C)C | 11.8 µM (active) |
| CSc1nc(N)cc(Oc2ccc(-c3nc(Nc4cccc(C(F)(F)F)c4)n[nH]3)cc2)n1 | 1.03 µM (active) |
| COc1cc(C2c3cc(O)c(OC)cc3CC(CO)C2CO)ccc1O (centres undefined) | inactive |
| C[C@@H]1C[C@@H](O)[C@@]2(CO)C(CO)=CCC[C@@H]2[C@@]12C[C@@H](c1ccoc1)OC2=O | inactive |
